# Most compounds without a hit are left out; they make up all but 19% or so of the library.
# ELG1 DNA repair – ELG1-dependent DNA repair inhibition; HEK293T ELG1-luciferase reporter, luminescence, 16 h; DNA damage induced by 5-fluorouridine; Potency, µM (doses to about 46.1 µM), for the others: at the highest dose activity change, negative = inhibition, actives largely listed as inhibitors; 2.3% of 330,000 active; AID 504467; note: potency is the fitted concentration of half-maximal effect; nearly all actives have a fitted effect of over 55% in size
#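 DMSO vehicle served as the neutral condition. Each well held 2,000 cells given 5-fluorouridine plus compound; after 16 hr at 37 °C/5% CO2, ONE-Glo was added and luciferase measured 30 min later.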
# TDP1 cell noCPT – qHTS for Inhibitors of human tyrosyl-DNA phosphodiesterase 1 (TDP1): qHTS in cells in absence of CPT. DT40 Tdp1-/- hTDP1 cells, no CPT, ATP luminescence, 48 h. Potency, µM (titrated, usually from 46.2 µM), without a hit: at the highest dose activity change, negative = growth inhibition, usual class: inhibitors. 15% of 420,000 active; note: potency is the fitted concentration of half-maximal effect; nearly all actives have a fitted effect of over 55% in size
#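 Compound effects on proliferation are scored in DT40 Tdp1-/-;hTDP1 cells in the absence of CPT. ATP levels (CellTiter-Glo luminescence) are recorded after a ≥48 hr, 37 °C incubation.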
# HT1080NT lethal – kills 2HG-producing HT-1080-NT fibrosarcoma cells. HT-1080-NT fibrosarcoma viability, CellTiter-Glo ATP luminescence, 48 h. Potency, µM (highest dose often 46.1 µM), for inactives: at the highest dose activity, negative = less viability, most hits filed as cytotoxic. 1.6% of 360,000 active. AID 686970;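 note: NT is the 2HG producing partner of a matched IDH1 knockdown line; potency is the fitted concentration of half-maximal effect; 0% = DMSO-treated cells and -100% = media-only wells without cells; nearly all actives have a fitted effect of over 55% in size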
#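 Fibrosarcoma NT cells, 750 per well in 5% FBS RPMI, were exposed to compound for 48 hours. Viability: CellTiter-Glo luminescence.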
# HT1080 IDH1KD tx – toxicity to HT-1080 IDH1 knockdown cells (counter line); HT-1080 IDH1 knockdown viability, ATP luminescence, 48 h; Potency, µM (titrated, usually from 46.1 µM), without a hit: top-dose activity, negative = toxicity, most hits filed as cytotoxic; 2% of 360,000 active;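 note: potency is the fitted concentration of half-maximal effect; 0% = DMSO wells and -100% = cell-free medium wells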
#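 Assay cells: HT-1080 with IDH1 knockdown, 750 per well, RPMI/5% FBS. Exposure: 48 h at 37 °C following 2 h pre-incubation. Read: CellTiter-Glo luminescence; fitted concentration-response, curve class assigned.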
# DT40 TDP1 CPT – growth inhibition of DT40 Tdp1-/-;hTDP1 cells with camptothecin (screen for TDP1 inhibitors); chicken DT40 Tdp1-/-;hTDP1 cells + 20 nM CPT, ATP luminescence, 48 h; Potency, µM (highest dose often 46.2 µM), for the others: top-dose activity change, negative = growth inhibition, hits mostly inhibitors; 12% of 420,000 active; AID 686979; note: potency is the fitted concentration of half-maximal effect; nearly all actives have a fitted effect of over 55% in size
#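 Chicken DT40 Tdp1-/- cells stably complemented with human TDP1 were seeded at 400 cells/well in medium containing 20 nM camptothecin, exposed to pin-transferred compounds, and grown at 37 °C for at least 48 hr. Viability was read as ATP luminescence.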
# IL1B secr inh – inflammasome signaling inhibition, IL-1 beta readout. THP-1 LPS/ATP IL-1B secretion, AlphaLISA, 16 h; stronger effect = lower value. 4.7% of 360,000 active. activity change, % at 57.5 µM. AID 743279; in the data active = activity change below about -50%; inconclusive = mostly about -30% to -49%
#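 THP-1 cells pretreated 1 hr with compounds (up to 57.5 uM final), then stimulated with LPS (250 ng/mL final) plus ATP (1.25 mM final); secreted IL-1B measured by AlphaLISA after 16 hr, decreased signal indicating inhibition.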
# * hit, by the source's call; ? = inconclusive; nt = no result shown; [ ] = dose if it differs, or a comment. Unless noted, calls come from the whole dose curve; as a rule, active = well fitted curve in the direction sought with a large enough effect; inconclusive = small, poorly fitted or top-dose-only effect, or another doubt; inactive = no such curve, though single readings can be large; an effect the other way counts as inactive or inconclusive. Unless noted, % is set by controls: 0 for no effect and ±100 for the full control effect.
SMILES,ELG1 DNA repair,TDP1 cell noCPT,HT1080NT lethal,HT1080 IDH1KD tx,DT40 TDP1 CPT,IL1B secr inh
c1cc(C2CCN(Cc3nc(-c4ccc5c(c4)OCO5)no3)CC2)ccn1,?,12µM*,?,?,21µM*,-26
Cc1cc(NC(=O)c2ccc3c(c2)C(=O)N(C2CCCCC2)C3=O)no1,3%,15µM*,15%,22%,?,12
COc1ccccc1CNc1nc(-c2ccccc2OC)nc2ccccc12,nt,21µM*,nt,nt,18µM*,nt
CCCCCN(C(=O)CCC(=O)OCC(=O)c1cccc(OC)c1)c1c(N)n(CCCC)c(=O)[nH]c1=O,4%,16%,-1%,14%,10%,27
Cc1ccc(S(=O)(=O)Nc2ccc3c(c2)CCC3)cc1,6%,16µM*,-25%,-28%,15µM*,-19
Cc1ccc2nc(NCc3ccccc3)c(C#N)cc2c1,3%,0%,14%,13%,2%,30
CCn1cc(CN2CCC(C(=O)Nc3cccc(-c4cccc(F)c4)c3)CC2)cn1,5%,?,-2%,-9%,-24%,-9
Cn1c(SCC(=O)NCc2ccco2)nnc1-c1ccc(NC(=O)c2ccccc2)cc1,nt,?,nt,nt,-7%,nt
Cc1ccc(Cn2cnc3nc4c(cc3c2=O)CC(C)CC4)cc1 (stereo not drawn),nt,15µM*,nt,nt,21µM*,nt
Nc1c2c(nc3ccccc13)CSCC2,nt,?,-3%,7%,7%,-10
N#C/C(=N\O)c1nc2ccccc2s1,-8%,0%,7%,-3%,3%,55
COc1ccc(C(c2nnnn2C2CCCCC2)N2CCN(C/C=C/c3ccccc3)CC2)cc1 (stereo not drawn),nt,?,?,?,16µM*,-9
CCC(C)NC(=O)c1nc2c(nnn2Cc2ccccc2Cl)c(=O)[nH]1 (stereo not drawn),9%,?,-13%,1%,-7%,15
CCCOc1cccc(C(=O)Nc2cc(-c3nc4ccccc4[nH]3)ccc2C)c1,nt,16µM*,nt,nt,16µM*,nt
Cc1cc(C)c(C#N)c(SCC(=O)Nc2c(C)n(C)n(-c3ccccc3)c2=O)n1,-3%,-15%,4%,16%,-5%,9
CC(C)Oc1ccc(C(=O)N2CCN(CCc3ccccn3)CC2)cc1,nt,1%,nt,nt,1%,nt
COc1ccc(OC)c(CNC(=O)CCCn2c(=O)c3cccn3c3cccnc32)c1,nt,-22%,nt,nt,3%,nt
O=C(Cn1cc(S(=O)(=O)N2CCCC2)c(S(=O)(=O)N2CCCC2)c1)Nc1cccc(F)c1,nt,0%,nt,nt,-2%,nt
Cc1ccc2nc(-c3ccc(SCC(=O)Nc4nnc(C)s4)nc3)[nH]c2c1,?,15µM*,21µM*,9.2µM*,?,-95*
N#CCCN(C(=O)COC(=O)CCc1nc2ccccc2c(=O)[nH]1)c1ccccc1F,13%,-11%,2%,-8%,-10%,-6
COc1ccc(C(C(=O)NC2CCCC2)n2c(-c3cccs3)nc3ccccc32)cc1 (stereo not drawn),nt,?,-1%,-3%,?,0
COc1ccc(CCn2c(-c3ccco3)nc3nc4ccccc4nc32)cc1,?,10µM*,5%,-1%,16µM*,-22
COC(=O)[C@H](CCSC)NC(=O)Cn1cnc2c(SC)nc(N)nc21,4%,-12%,3%,8%,?,37
O=C(CN1C(=O)/C(=C2\SC(=S)N(C3CCS(=O)(=O)C3)C2=O)c2ccccc21)Nc1ccc(F)cc1 (stereo not drawn),-4%,?,-2%,3%,6.5µM*,nt
O=[N+]([O-])c1ccc(N/N=C/c2cccc(O)c2)cc1,?,21µM*,?,?,?,-88*
SMILES,ELG1 DNA repair,TDP1 cell noCPT,HT1080NT lethal,HT1080 IDH1KD tx,DT40 TDP1 CPT,IL1B secr inh
OCC[C@@H]1C[C@H](O)[C@@H](O)[C@@]2(OCc3ccc4ccccc4c32)O1,nt,-7%,26%,24%,-6%,-26
CCOc1ccc(Nc2nc(N)nc(CSC(=S)N3CCOCC3)n2)cc1,?,21µM*,-1%,-13%,?,?
CC(=O)c1cccc(NC(=O)NCCc2c[nH]c3ccccc23)c1,?,?,-6%,-2%,-14%,-8
CC(C)c1ccc(CN2CCC2(C)C(=O)Nc2ccc3c(c2)OCO3)cc1 (stereo not drawn),nt,8.2µM*,?,?,?,21
COc1ccc(C2(C)NC(=O)N(CC(=O)Nc3ccc4ccccc4c3)C2=O)cc1OC (stereo not drawn),?,?,?,-16%,-8%,-55*
Cc1cc(C)n(-c2ccc(C(=O)N3CCN(S(=O)(=O)c4ccc(OC(F)(F)F)cc4)CC3)cc2)n1,nt,?,3%,-2%,?,-20
CCC/C(C)=N/NC(=O)c1ccccc1O,12%,?,-3%,10%,6%,46
Cc1ccc(C)c2c1cc(C)c1nnc(SCC(=O)N3CCCc4ccccc43)n12,?,15µM*,0%,-5%,?,-1
CCc1nnc(NC(=O)CSc2ccc(-c3nc4ccccc4[nH]3)cn2)s1,?,-25%,?,-21%,-14%,14
CN(c1ccccc1)S(=O)(=O)c1cccc(NC(=O)Cn2cnc3ccccc3c2=O)c1,?,16µM*,-20%,-9%[9.24 µM],21µM*,-1
O=C(COC(=O)c1ccccc1Nc1ccccc1)c1ccccc1,?,-25%,-3%,-23%,-16%,-60*
COc1cc(OC)c(NC2=C(c3ccc(C(F)(F)F)cc3)C(=O)c3ccccc32)cc1Cl,nt,23µM*,nt,nt,?,nt
CCn1c(=O)cc(SCC(=O)NCc2ccc(C)cc2)c2ccccc21,-6%,26µM*,?,?,?,-17
CCCS(=O)(=O)c1c(S(=O)(=O)CCC)c2ccc(C(C)=O)cn2c1C(=O)OC,4%,-7%,-12%,-5%,?,-136*
Cn1nc(-c2ccccc2)c(CO)c1Oc1cccc(C(F)(F)F)c1,?,?,-2%,2%,?,-9

# Screening data: PubChem BioAssay, National Center for Advancing Translational Sciences (NCATS)
